# RN4220 kill – S. aureus RN4220 growth inhibition; inhibition, % (concentration not given with the values); OD600, 16 h; 330,000 tested, 0.33% active; AID 1259311; in the data active = inhibition above about 85%;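 note: plate controls were untreated cells for no effect and reference antibiotic for full effect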
# Mtb betalactam – beta-lactam sensitization of Mtb H37Rv; M. tuberculosis H37Rv growth with meropenem, percent inhibition; inhibition, % at 25 µM; 330,000 tested, 0.27% active; call rule not given here;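 note: growth measured after seven days incubation then overnight dye step; 0% = bacteria only wells and 100% = bacteria with antibiotic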
# Mtb hypoxia inh – inhibitors of hypoxia-regulated fluorescent reporter in Mycobacterium tuberculosis. M. tuberculosis hypoxia-regulated fluorescent reporter, fluorescence. fluorescence inhibition, % (test concentration not listed). 300,000 tested, 0.1% active. AID 1159583; in the data active = fluorescence inhibition mostly above about 23%, no sharp cut-off; inactive = mostly below about 17%
# Rv3671c inh – inhibits the M. tuberculosis serine protease Rv3671c; P9WHR9; inhibition, % at 5.96 µM; 320,000 tested, 0.048% active; in the data active = inhibition above about 38%;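 note: extracellular domain of Rv3671c used as enzyme; 0% = enzyme with DMSO and 100% = no enzyme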
# Target sequence (P9WHR9 whole entry, looked up, the tested form may be a part): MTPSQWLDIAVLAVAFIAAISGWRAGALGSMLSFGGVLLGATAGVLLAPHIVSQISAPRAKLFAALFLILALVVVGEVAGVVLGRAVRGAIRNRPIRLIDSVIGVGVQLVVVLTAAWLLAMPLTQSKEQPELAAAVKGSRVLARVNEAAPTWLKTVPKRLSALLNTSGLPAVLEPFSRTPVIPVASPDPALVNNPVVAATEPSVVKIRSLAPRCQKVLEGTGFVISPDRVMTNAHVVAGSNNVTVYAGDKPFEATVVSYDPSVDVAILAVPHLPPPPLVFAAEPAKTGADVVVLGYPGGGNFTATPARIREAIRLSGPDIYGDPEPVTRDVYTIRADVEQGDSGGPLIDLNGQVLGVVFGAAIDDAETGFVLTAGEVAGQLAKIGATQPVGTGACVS
# Sa ugtP lethal – growth inhibition of S. aureus ugtP deletion strain; S. aureus RN4220 ugtP deletion, OD600 growth, 16 h; growth inhibition, % (no concentration beside the values); 330,000 tested, 0.54% active; AID 1259309; in the data active = growth inhibition above about 68%;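 note: plate controls were untreated wells for no effect and antibiotic for full effect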
# Mtb UGM inh – inhibitors of M. tuberculosis UDP-galactopyranose mutase; purified UGM, fluorescence polarization probe displacement; inhibition, % at 10 µM; 320,000 tested, 0.06% active; in the data active = inhibition above about 10%, passing the limit was not always enough; inconclusive = no clear call, values can overlap the other calls
# An asterisk follows results filed as active; ? = inconclusive; · = no result given. Rows were chosen to be rich in hits. Some 0.68% of all compounds tested hit in one or more screens of this group.
SMILES,RN4220 kill,Mtb betalactam,Mtb hypoxia inh,Rv3671c inh,Sa ugtP lethal,Mtb UGM inh
O=C(Nc1cccc(C(F)(F)F)c1)c1cccnc1N1CCN(c2ccccc2)CC1,-10,12,3,5,92*,3
CCN1C(=O)N(CC)C(=O)C2(Cc3ccccc3N3CCN(c4ccccc4)CC32)C1=O (stereo not given),3,-4,3,-8,89*,2
O=C(OCC(=O)C12CC3CC(CC(C3)C1)C2)c1ccc(O)cc1,0,3,5,8,5,1
O=Cc1c(Cl)nc2ccccn2c1=O,4,1,0,6,5,0
Cn1c2ccccc2c(=O)c2ccc(NCCc3cccs3)cc21,15,91,38*,-13,29,-3
CN(C)CCCn1c(SCC(=O)Nc2nc(-c3cccc(Br)c3)cs2)nc2ccccc2c1=O,101*,100,·,0,100*,0
O=C(/C=C/c1cc(Br)ccc1O)c1ccco1,91*,100,18,0,92*,1
COc1ccc(CNC(=O)CC2C(=O)N(Cc3ccc(OC)cc3)CC2Cc2ccccc2)cc1 (stereo not given),3,·,3,·,0,·
O=C(NN=Cc1sc(N2CCOCC2)nc1-c1ccccc1)c1ccccc1F,1,·,-11,·,-9,·
CCN(c1ccccc1)S(=O)(=O)c1ccc(N2CCN(c3ccc(O)cc3)CC2)nc1,17,3,-6,0,19,1
Oc1cccc2ccc(/C=C/c3ccccc3Br)nc12,90*,97,4,-4,92*,0
O=C(NN=Cc1ccc([N+](=O)[O-])s1)c1cncc(Br)c1,25,·,-11,·,99*,·
COc1ccc(NC(=O)C(C)N=C2NS(=O)(=O)c3ccccc32)cc1S(N)(=O)=O (stereo not given),0,-7,26*,-4,0,4
COc1cccc2c1C(=O)c1c(O)c3c(c(O)c1C2=O)C[C@@](O)(C(=O)CO)C[C@@H]3O[C@H]1C[C@H](N)[C@@H](O)[C@H](C)O1,·,94,·,37,·,38*
COC(=O)C1C[C@@]2(O)C(O)C(O)C(O)CC2N1Cc1ccc(C(C)(C)C)cc1 (stereo not given in full),7,·,-1,·,0,·
O=C(NC(=S)Nc1ccc(S(=O)(=O)N2CCCCC2)cc1)c1ccc(Cl)cc1,-10,-7,·,-5,91*,-3
COc1ccc(C(=O)NC(=S)Nc2ccc(CN3CCOCC3)cc2)cc1Cl,8,-1,14,-2,86*,0
CCN1CC2C3C(=O)N(Cc4ccccc4)C(=O)C3[C@](C)(C1=O)N2C(=O)c1ccc(F)cc1 (stereo not given in full),3,·,1,·,-1,·
Cn1cc(/C=N\O)nc2c(=O)n(-c3ccccc3)c(=O)nc1-2,·,-6,·,4,·,1
C=C1c2cccc(O)c2C(=O)C2C(=O)[C@]3(O)C(=O)C(C(N)=O)C(=O)[C@@H](N(C)C)[C@@H]3[C@@H](O)[C@H]12 (stereo not given in full),·,97,·,33,·,·
C=CCn1c(CSc2ccccc2[N+](=O)[O-])n[nH]c1=S,3,0,7,-11,-3,3
COc1ccc(C2=CSC(N=Cc3ccc(F)cc3)=NN2)cc1,-2,·,39*,·,-18,·
COc1ccc(C(=O)C=CN2CCOCC2)cc1,2,·,2,·,-3,·
Cn1cc(C=NO)nc2c(=O)n(-c3ccccc3)c(=O)nc1-2,7,·,38*,·,-2,·
Cc1cc(C)c(NC(=O)COC(=O)c2cccc3c2C(=O)c2ccccc2C3=O)c(C)c1,19,0,7,4,5,2
SMILES,RN4220 kill,Mtb betalactam,Mtb hypoxia inh,Rv3671c inh,Sa ugtP lethal,Mtb UGM inh
O=C(CNc1ccccc1)NN=Cc1ccc([N+](=O)[O-])o1,35,·,5,·,35,·
COc1ccc2c(c1)SC(=CC(=O)c1ccncc1)N2C,11,·,11,·,-2,·
COc1cc(CCCN2C(N)=NCC2c2ccccc2)cc(OC)c1OC (stereo not given),-3,·,-3,·,0,·
CCCCCCc1ccc(N2CC(Cc3ccccc3)C(CC(=O)NCc3ccc(OC)cc3)C2=O)cc1 (stereo not given),-6,·,9,·,6,·
COc1ccccc1NS(=O)(=O)c1cc(N)ccc1N1CCOCC1,3,2,8,-7,1,4
C#CCNC(=O)C=Cc1ccc(OC)cc1,-1,·,11,·,-3,·
COc1ccc(SCCN2CCC(O)CCC2=O)cc1 (stereo not given),9,·,1,·,4,·
Cc1ccc(O)c(C(=O)CC(=O)c2ccc(Cl)cc2)c1,100*,100,-6,-10,101*,-3
Cc1ccc(OC(=O)CCN2C(=O)c3ccccc3C2=O)cc1C,5,92,4,0,90*,2
CCCCOC1(c2ccccc2)OC(=O)c2ccccc21 (stereo not given),2,6,10,-6,42,-2
CN(Cc1ccc(C(F)(F)F)cc1)C(=O)c1ccc(Oc2ccccc2)cc1,-3,6,0,-5,14,0
O=C(NCc1nc(-c2ccc(C(F)(F)F)cc2)no1)Nc1ccc(F)cc1F,-2,4,8,-3,-6,2
Cc1ccc(S(=O)(=O)N2C(c3ccc(Cl)cc3)CC=C(C(=O)O)C2c2ccc(F)cc2)cc1 (stereo not given),19,·,11,·,93*,·
Cc1ccc(-c2c[n+](CC(=O)OCc3ccccc3)c3n2CCC3)cc1,4,-2,17,-11,8,1
COc1cccc(C(=O)Nc2nnc(-c3ccc(Cl)cc3)o2)c1,99*,98,3,-11,100*,2
O=C(NCc1nc(-c2ccc(C(F)(F)F)cc2)no1)Nc1cc(Cl)cc(Cl)c1,100*,22,5,-110,100*,-2
O=C(C1CC1)N(Cc1ccco1)c1nc(-c2ccccc2)cs1,-5,5,-2,1,96*,-1
Cc1cccc(C(=O)ON=C(N)Cc2ccc([N+](=O)[O-])cc2)c1,1,·,0,·,-8,·
CCN(c1ccccc1)c1nc(=O)c2cccnc2s1,4,-7,23,4,12,0
O=C(C=Cc1ccc([N+](=O)[O-])cc1)NCC1CCCO1 (stereo not given),3,·,1,·,-2,·
CN(C)CCOc1ccc(-c2c(-c3ccsc3)sc3ccccc23)cc1,·,100,·,6,·,0
COc1ccccc1-[n+]1c(C)cc(/C=C2\Sc3ccccc3N2C)cc1C,100*,100,·,-2,100*,2
COc1ccccc1/C=C1\SC(=S)N(NS(=O)(=O)c2ccccc2)C1=O,88*,-9,10,-7,70,3

# Assay outcomes: PubChem BioAssay, several laboratories
